Efflux pump inh – blocks antifungal efflux pumps in multiplex yeast assay; AID 485275; inhibition, % at 10 µM; S. cerevisiae Candida pump triplex, Nile Red efflux; 0.44% of 330,000 active;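 active means plate passing quality check with inhibition over a set limit, or well fluorescence over plate mean plus 4 SD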;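 further: Nile Red retained in pooled yeast measured as flow cytometry median fluorescence; higher means more Nile Red kept so more efflux inhibition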
Calb FLC – C. albicans growth modulation with fluconazole; C. albicans CaCi-2 (fluconazole-resistant clinical isolate) + fluconazole, Alamar Blue growth, 48 h; growth inhibition, % (test concentration not listed); 0.57% of 300,000 active;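 active means growth inhibition above about 58% in most replicates, limit read from the data, passing the limit was not always enough; inconclusive means exactly half the replicates above a set limit; inactive means most replicates below a set limit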;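 further: all wells also contain fluconazole at 8 µg/ml as a sub-toxic cotreatment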
PHOSPHO1 inh – blocks human PHOSPHO1 phosphatase activity; AID 1565; 1.1% of 290,000 active; Q8TCT1; recombinant PHOSPHO1, absorbance phosphatase assay; inhibition, % at 13.3 µM; in the data active means inhibition above about 60%
Target sequence (Q8TCT1 whole entry, looked up): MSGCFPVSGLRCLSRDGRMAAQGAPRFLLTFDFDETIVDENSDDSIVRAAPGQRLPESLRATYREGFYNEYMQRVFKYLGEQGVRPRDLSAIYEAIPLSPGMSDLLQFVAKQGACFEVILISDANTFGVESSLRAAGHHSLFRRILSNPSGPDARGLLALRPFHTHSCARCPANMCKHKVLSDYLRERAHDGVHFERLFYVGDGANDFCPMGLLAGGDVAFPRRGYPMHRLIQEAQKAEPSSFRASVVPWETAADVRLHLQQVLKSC
H9c2 protect – protects H9c2 cardiomyocytes from peroxide injury; H2O2 injury protection, ATPLite, 2 h; 0.63% of 360,000 active; AID 588492; protection from H2O2 cell death, % at 20 µM;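 active means compounds giving at least 50% protection of heart cells from peroxide-induced death in the single-dose screen, raw or plate-pattern-corrected value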
KCC2 mod – KCC2 (human) Cl- transport modulation. Q9H2X9. KCC2 cells, thallium flux FluoZin-2 fluorescence. B-score of Tl+ flux slope (higher = more flux/activation; lower = inhibition) at 10 µM. 2.2% of 190,000 active. AID 1456;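 active means thallium flux slope and its plate-corrected score both differing from the plate sample mean at a set confidence after two filtering rounds, in either direction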;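 further: slope of fluorescence scaled to starting intensity during 10 to 20 s after thallium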
KCC2 sec1 – KCC2 (human) modulation, secondary assay | HEK293-KCC2, thallium flux, FluoZin2 fluorescence; hits give high values | normalised thallium flux (F/F0 slope) at 10 µM | 15% of 3,700 active | shares compounds with KCC2 mod;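 active means thallium flux slope above the same plate's solvent-only control mean plus 3 SD; inconclusive means the two replicate wells disagree; inactive means no significant difference from solvent-only control wells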
KCC2 bumet counter – thallium flux despite bumetanide block in KCC2 cells, secondary assay 3; shares compounds with KCC2 mod; HEK293-KCC2 + bumetanide/ouabain, thallium flux FluoZin2; hits give high values; normalized thallium flux at 10 µM; 49% of 3,700 active; AID 1714;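 active means thallium entry rate above the same plate's blocked-transporter control wells by more than 3 SD; inconclusive means the two repeat wells disagree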;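 further: raw slope of fluorescence over initial fluorescence between 10 and 20 s after thallium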
KCC2 sec2 – KCC2 (human) modulation, second secondary assay | shares compounds with KCC2 mod | HEK293-KCC2, thallium flux FluoZin2 fluorescence; actives lie on both sides; F/F0 rise rate, 10–20 s post-thallium | normalized thallium flux at 10 µM | 23% of 3,700 active;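 active means thallium flux slope more than 3 SD above or below the plate's solvent-only control mean, mostly below; inconclusive means the two repeat wells disagreed; inactive means no significant shift from solvent-only controls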
HEK293 Tl flux – acts in parental HEK cells, KCC2 counter-screen; shares compounds with KCC2 mod; HEK293 parental cells, thallium flux FluoZin2, ouabain; baseline-ratio fluorescence slope, 10–20 s after thallium; thallium flux rate (normalised fluorescence) at 10 µM; 46% of 3,700 active;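 active means thallium flux rate significantly above the same plate's solvent-only control wells, beyond their mean plus 3 SD; inconclusive means the two replicate wells gave conflicting results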
KCC2 retest ouab – modulates human KCC2 on retest with ouabain; raw Tl+ flux slope (below DMSO = inhibition, above = activation) at 10 µM; 48% of 3,700 active; HEK293-KCC2, thallium flux FluoZin2 fluorescence; bidirectional: low = inhibitor, high = activator; AID 1717; shares compounds with KCC2 mod;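 active means thallium flux slope beyond 3 SD from same-plate DMSO control mean in most replicates, usually higher, sometimes lower; inconclusive means repeat tests gave conflicting results; inactive means no significant difference from controls in most replicates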;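 further: slope of initial-normalized fluorescence between seconds 10 and 20 after thallium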
HEK counter2 – counter-screen for KCC2 modulators: effect in parental HEK293 cells | shares compounds with KCC2 mod | thallium flux slope at 10 µM | 33% of 3,700 active | thallium flux FluoZin-2 fluorescence slope;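 active means thallium flux slope above the same plate's solvent-control mean plus 3 SD in both duplicate wells; inconclusive means duplicate wells that disagreed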;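 further: run without ouabain in cells lacking the KCC2 cotransporter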
Each line names hits and unclear results; the compound was inactive in the other large screens (follow-up assays come after a bar, where shown). Compounds with a hit are over-represented: about 3.3% of the library has one in this group of screens.

CCCCNC(=O)CSc1nc2ccc(N3CCOCC3)cc2c(=O)n1CCc1ccccc1	none
CC(=O)c1cccc(NC(=O)C2CC(=O)N(C3CCCC3)C2)c1 (centres undefined)	none (no result: Calb FLC, PHOSPHO1 inh, KCC2 mod)
O=C1c2ccccc2C(=O)N1CCSc1ncn[nH]1	none
C=CCCC(=O)Nc1nc(C)c(-c2csc(Nc3ccc(Cl)cc3Cl)n2)s1	none
CCOC(=O)N1CCN(C(=O)CSc2ccc(-c3ccccc3)nn2)CC1	KCC2 mod -4.2 | KCC2 sec1 inactive | KCC2 bumet counter inconclusive | KCC2 sec2 0.028 | HEK293 Tl flux inactive | KCC2 retest ouab 0.014 | HEK counter2 inactive
Cn1c(CNc2cccc(C(F)(F)F)c2)n[nH]c1=S	KCC2 mod -4 | KCC2 sec1 inactive | KCC2 bumet counter inactive | KCC2 sec2 0.025 | HEK293 Tl flux inactive | KCC2 retest ouab inconclusive | HEK counter2 inactive
O=C(CSc1ccc(-c2ccc(Cl)cc2)nn1)N1CCCc2ccccc21	none
CCCCN(C)C(=O)Cn1cnc2sc(C)c(S(=O)(=O)N3CCN(c4ccccc4OC)CC3)c2c1=O	none (no result: KCC2 mod)
CCC(C)NC(=O)c1cn(CC)c2cc(N3CCN(C(=O)c4ccco4)CC3)c(F)cc2c1=O (centres undefined)	none (no result: KCC2 mod)
COc1ccc(C(=O)NNC(=O)c2ccccn2)cc1	none
CC(/C=C/c1ccco1)=N\NC(=O)c1cccc(Cl)c1	KCC2 mod 14 | KCC2 sec1 inactive | KCC2 bumet counter 0.039 | KCC2 sec2 inconclusive | HEK293 Tl flux 0.023 | KCC2 retest ouab 0.037 | HEK counter2 0.026
Cc1ccc2c(Cl)c(C(=O)NCCCN3CCOCC3)sc2c1	none (no result: Efflux pump inh, Calb FLC, PHOSPHO1 inh, KCC2 mod)
O=C(O)/C=C/c1cn(Cc2ccccc2)nc1-c1ccc(Cl)cc1	KCC2 mod -4.74 | KCC2 sec1 inconclusive | KCC2 bumet counter inactive | KCC2 sec2 inconclusive | HEK293 Tl flux inactive | KCC2 retest ouab 0.0121 | HEK counter2 inactive
COc1ccc(/C(C)=N/NC(=S)NCCc2ccccc2)cc1	KCC2 mod 7.7 | KCC2 sec1 inactive | KCC2 bumet counter 0.016 | KCC2 sec2 inactive | HEK293 Tl flux 0.021 | KCC2 retest ouab inconclusive | HEK counter2 inconclusive
Cc1c(-c2ccc(/C=N/NC(=O)C(=O)Nc3ccccc3F)o2)cccc1[N+](=O)[O-]	none
COc1ccc(C(=O)NCc2nnc(SCC(=O)NC3CCCC3)o2)cc1	none (no result: KCC2 mod)
COC(CNC(=O)c1cccc(-n2c(=S)[nH]c3cc(Cl)ccc3c2=O)c1)OC	KCC2 mod 4.4 | KCC2 sec1 inconclusive | KCC2 bumet counter 0.021 | KCC2 sec2 inactive | HEK293 Tl flux 0.015 | KCC2 retest ouab inconclusive | HEK counter2 0.012
O=C(c1ccccc1SCc1ccc(F)cc1)N1CCOCC1	KCC2 mod -3.5 | KCC2 sec1 inactive | KCC2 bumet counter inconclusive | KCC2 sec2 0.024 | HEK293 Tl flux inactive | KCC2 retest ouab 0.014 | HEK counter2 inactive
O=C(NC1CCCCCC1)C(=O)NC1CC1	none (no result: KCC2 mod)
CCCn1c(NC(=S)Nc2ccccc2)nc2ccccc21	KCC2 mod 28 | KCC2 sec1 inconclusive | KCC2 bumet counter 0.018 | KCC2 sec2 inactive | HEK293 Tl flux 0.0092 | KCC2 retest ouab 0.038 | HEK counter2 inactive
CCOc1ccc(NC(=O)Nc2ccc(Cc3ccncc3)cc2)cc1	none
Cc1nn(-c2ccccc2)c(Cl)c1C(=O)OCC(=O)NCCc1ccc(S(N)(=O)=O)cc1	none (no result: Efflux pump inh, Calb FLC, PHOSPHO1 inh, KCC2 mod)
O=C(/C=C/c1ccccc1)Nc1cccc(C(=O)N2CCCC2)c1	none (no result: Efflux pump inh, Calb FLC, PHOSPHO1 inh, KCC2 mod)
Cc1ccc(NC(=O)C2CCCN(S(=O)(=O)c3ccc(-n4cnnn4)cc3)C2)cc1 (centres undefined)	none (no result: KCC2 mod)
O=C(NCc1cccs1)c1nc2c(nnn2Cc2ccc(F)cc2)c(=O)[nH]1	KCC2 mod -2.3 | KCC2 sec1 inactive | KCC2 bumet counter inconclusive | KCC2 sec2 0.023 | HEK293 Tl flux inactive | KCC2 retest ouab inconclusive | HEK counter2 inactive
CC(CCC(=O)O)C1CCC2C3CCC4C[C@H](O)CCC4(C)C3CC(=O)C12C (some centres undefined)	none (no result: KCC2 mod)
Cn1ccnc1SCc1ccc(Cl)cc1Cl	none (no result: KCC2 mod)
O=C(CSc1nnc(-c2ccccc2)o1)N1CCc2ccccc2C1	KCC2 mod -3.4 | KCC2 sec1 inactive | KCC2 bumet counter inactive | KCC2 sec2 0.025 | HEK293 Tl flux inconclusive | KCC2 retest ouab 0.013 | HEK counter2 inactive
CN(C(=O)c1cccc(NC(=O)Cc2ccc(NC(=O)C3CCCN(C(=O)C4CCCC4)C3)cc2)c1)C1CC1 (centres undefined)	none (no result: Efflux pump inh, Calb FLC, PHOSPHO1 inh, KCC2 mod)
c1coc(CNc2nc3nonc3nc2NCc2ccco2)c1	none (no result: Calb FLC, KCC2 mod) | KCC2 sec1 inconclusive | KCC2 bumet counter inactive | KCC2 sec2 0.028 | HEK293 Tl flux inactive | KCC2 retest ouab inactive | HEK counter2 inactive
Cc1cccc(N2C(=O)N3[C@H](c4ccc(Br)cc4)[C@@H]4C(=O)N(C(C)(C)C)C(=O)[C@@H]4[C@]3(C)C2=O)c1	none (no result: KCC2 mod)
CS(=O)(=O)c1cccc(C(=O)Nc2ccc3c(c2)OCCCO3)c1	none (no result: KCC2 mod)
CCCNC(=O)c1ccc2c(=O)c(O)c(-c3ccc(Cl)c([N+](=O)[O-])c3)[nH]c2c1	Calb FLC 114.3, H9c2 protect 68.3
O=C(O)CCSc1ncnc2sc(-c3ccccc3)cc12	KCC2 mod 51.2 | KCC2 sec1 inconclusive | KCC2 bumet counter 0.0556 | KCC2 sec2 0.0429 | HEK293 Tl flux 0.0558 | KCC2 retest ouab 0.055 | HEK counter2 0.033
Cn1cnc2cc(OC(=O)c3ccccc3)ccc21	none (no result: KCC2 mod) | KCC2 sec1 inactive | KCC2 bumet counter inactive | KCC2 sec2 inactive | HEK293 Tl flux inactive | KCC2 retest ouab inactive | HEK counter2 inconclusive

Screens as filed in PubChem.
